Laboratory results taken from PubChem BioAssay (NCATS).
Records with an inconclusive call do not appear. The source made the active and inactive calls. Calls come from the whole dose curve; as a rule, active = well fitted curve in the direction sought with a large enough effect; inconclusive = small, poorly fitted or top-dose-only effect, or another doubt; inactive = no such curve, though single readings can be large; an effect the other way counts as inactive or inconclusive.

How the values were obtained:
[1] = Quantitative High-Throughput drug screen in 47 multiple myeloma cell lines against the NCATS MIPE library collection: Karpas620_DSMZ cell viability assay (AID 1918959); note: nearly all actives have a fitted effect of over 30% in size
How it was run: (§1)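 Myeloma cells (500 per well) were exposed to MIPE 4.0 compounds by pin transfer and incubated 48 hours at 37C, 5% CO2. Viability was read as ATP by CellTiter-Glo luminescence, normalised to DMSO (100%) and media-only (0%) wells.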

[2] = Quantitative High-Throughput drug screen in 47 multiple myeloma cell lines against the NCATS MIPE library collection: KMM1_JCRB cell viability assay (AID 1918960); note: nearly all actives have a fitted effect of over 30% in size
How it was run: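 500 cells/well; MIPE 4.0 library pinned in; 48 h, 37 °C, 5% CO2; CellTiter-Glo ATP luminescence. Controls: DMSO = 100% viability, medium only = 0%.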

[3] = Quantitative High-Throughput drug screen in 47 multiple myeloma cell lines against the NCATS MIPE library collection: Karpas417_ECACC cell viability assay (AID 1918961); details: Karpas417 myeloma viability, CellTiter-Glo ATP luminescence, 48 h; viability (% of DMSO): at 45.8 µM (top of the series)
How it was run: (§2)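 CellTiter-Glo ATP luminescence gave viability after 48 h compound treatment at 37C of 500 multiple myeloma cells per well. Normalisation used DMSO-only wells as 100% and media-only wells as 0% viability; primary qHTS of approved and investigational drugs.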

[4] = Quantitative High-Throughput drug screen in 47 multiple myeloma cell lines against the NCATS MIPE library collection: KHM11_PLB cell viability assay (AID 1918962); note: nearly all actives have a fitted effect of over 35% in size
How it was run: as §1

[5] = Quantitative High-Throughput drug screen in 47 multiple myeloma cell lines against the NCATS MIPE library collection: JIM3_ECACC cell viability assay (AID 1918963; note: nearly all actives have a fitted effect of over 35% in size)
How it was run: as §1

[6] = Quantitative High-Throughput drug screen in 47 multiple myeloma cell lines against the NCATS MIPE library collection: INA6_PLB cell viability assay (AID 1918965; note: nearly all actives have a fitted effect of over 55% in size)
How it was run: as §2

[7] = Quantitative High-Throughput drug screen in 47 multiple myeloma cell lines against the NCATS MIPE library collection: JJN3_DSMZ cell viability assay (AID 1918966; note: nearly all actives have a fitted effect of over 50% in size)
How it was run: (§3)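 Luminescent ATP measurement with CellTiter-Glo gives viability, scaled between DMSO-only wells (100%) and media-only wells (0%). Cells, 500 per well, faced library compounds for 48 hours at 37C.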

[8] = Quantitative High-Throughput drug screen in 47 multiple myeloma cell lines against the NCATS MIPE library collection: ARD_JJKsccE7 cell viability assay (AID 1918929)
How it was run: as §3

[9] = Quantitative High-Throughput drug screen in 47 multiple myeloma cell lines against the NCATS MIPE library collection: JIM1_ECACC cell viability assay (AID 1918964)
How it was run: as §3
Potency is the fitted concentration of half-maximal effect.

SMILES	Potency [1]	Potency [2]	Potency [3]	Potency [4]	Potency [5]	Potency [6]	Potency [7]	Potency [8]	Potency [9]
CCOC(=O)C1=C(N)Oc2ccc(Br)cc2C1C(C#N)C(=O)OCC (stereo not drawn)	18.7 µM (active)	16.6 µM (active)	8.33 µM (active)	20.9 µM (active)	23.5 µM (active)	18.7 µM (active)	20.9 µM (active)	–	–
C[N+](C)(C)CC(=O)O	–	inactive	inactive	inactive	–	–	–	inactive	–
C[N+]1(C)[C@@H]2CC(OC(=O)[C@H](CO)c3ccccc3)C[C@H]1[C@H]1O[C@@H]12 (stereo partly drawn)	inactive	inactive	–	–	–	–	–	–	–
CC=C(C)C(=O)O[C@H]1C(C)=C[C@]23C(=O)[C@@H](C=C(CO)[C@@H](O)[C@]12O)[C@H]1[C@@H](C[C@H]3C)C1(C)C	–	11.8 µM (active)	0.209 µM (active)	3.72 µM (active)	18.7 µM (active)	0.0066 µM (active)	–	11.8 µM (active)	–
CC(C)n1cnc2c(NCCCCCCNC(=O)OC(C)(C)C)nc(NCCO)nc21	–	7.43 µM (active)	–	–	18.7 µM (active)	23.5 µM (active)	–	5.9 µM (active)	inactive
O=C1NC(=O)C(=Cc2ccc3c(c2)OC(F)(F)O3)S1	–	–	–	13.2 µM (active)	–	26.4 µM (active)	–	16.6 µM (active)	inactive
C[C@]12CCC3c4ccc(O)cc4CCC3C1CCC2=O (stereo partly drawn)	–	inactive	–	inactive	inactive	–	–	inactive	–
CC=CCC=CCCC(=O)[C@H]1O[C@@H]1C(N)=O	16.6 µM (active)	–	–	–	–	18.7 µM (active)	16.6 µM (active)	26.4 µM (active)	–
CC(=Cc1ccccc1)C=C1SC(=S)N(CC(=O)O)C1=O	–	inactive	inactive	inactive	inactive	inactive	–	inactive	–
O=C(NOCC(O)CO)c1cc(Br)c(F)c(F)c1Nc1ccc(I)cc1F (stereo not drawn)	inactive	inactive	–	–	–	–	–	–	–
COc1ccc(-c2cc(=O)c3c(O)cc(O)cc3o2)cc1O	–	7.43 µM (active)	–	10.5 µM (active)	7.43 µM (active)	8.33 µM (active)	–	6.62 µM (active)	9.35 µM (active)
COC(=O)N[C@H](C(=O)N1CCC[C@@H]1c1ncc(-c2ccc(-c3ccc(-c4cnc([C@@H]5CCCN5C(=O)[C@@H](NC(=O)OC)C(C)C)[nH]4)cc3)cc2)[nH]1)C(C)C	–	16.6 µM (active)	–	–	18.7 µM (active)	–	23.5 µM (active)	23.5 µM (active)	–
O=c1c(-c2ccc(O)cc2)coc2cc(O)ccc12	–	inactive	inactive	–	inactive	inactive	–	inactive	inactive
CO[C@@H](C(=O)N1Cc2[nH]nc(NC(=O)c3ccc(N4CCN(C)CC4)cc3)c2C1)c1ccccc1	–	7.43 µM (active)	–	10.5 µM (active)	4.69 µM (active)	0.372 µM (active)	23.5 µM (active)	26.4 µM (active)	16.6 µM (active)
OC[C@H]1O[C@@H](n2cnc3c2NC=NC[C@@H]3O)C[C@H]1O	–	inactive	inactive	inactive	–	inactive	23.5 µM (active)	inactive	inactive
CCS(=O)(=O)N1CC(CC#N)(n2cc(-c3ncnc4[nH]ccc34)cn2)C1	–	inactive	0.105 µM (active)	11.8 µM (active)	16.6 µM (active)	0.418 µM (active)	11.8 µM (active)	inactive	–
O=C(O)c1c(Cl)c(Cl)c(Cl)c(Cl)c1-c1c2cc(I)c(=O)c(I)c-2oc2c(I)c(O)c(I)cc12	14.8 µM (active)	–	–	–	7.43 µM (active)	10.5 µM (active)	5.9 µM (active)	8.33 µM (active)	–
Clc1ccc(COC(Cn2ccnc2)c2ccc(Cl)cc2Cl)cc1 (stereo not drawn)	–	20.9 µM (active)	–	–	–	20.9 µM (active)	–	26.4 µM (active)	–
O=C1NC(=O)C(=Cc2ccc(-c3ccc(F)cc3)o2)S1	inactive	5.9 µM (active)	1.66 µM (active)	inactive	–	inactive	–	–	–
Clc1cc(Cl)cc(CNc2ncncc2-c2ccc3c(c2)OCO3)c1	–	–	–	–	16.6 µM (active)	16.6 µM (active)	–	16.6 µM (active)	–
NC(=O)c1ccc2nc(-c3ccc(Oc4ccc(Cl)cc4)cc3)[nH]c2c1	–	0.469 µM (active)	0.187 µM (active)	0.0083 µM (active)	0.105 µM (active)	–	–	5.9 µM (active)	–
O=C(O)[C@H]1O[C@H](Oc2cc3oc(-c4ccccc4)cc(=O)c3c(O)c2O)[C@H](O)[C@@H](O)[C@H]1O	–	–	–	20.9 µM (active)	–	inactive	13.2 µM (active)	inactive	–
COc1ccc(-n2c(C)c([N+](=O)[O-])c3ccc(O)cc32)cc1	inactive	inactive	–	inactive	inactive	–	–	–	–
CN1CCN(CCOc2cc(OC3CCOCC3)c3c(Nc4c(Cl)ccc5c4OCO5)ncnc3c2)CC1	–	14.8 µM (active)	–	18.7 µM (active)	23.5 µM (active)	–	–	18.7 µM (active)	–
CC(C)C(=O)Nc1ncc(-c2cc(C(F)F)nn2-c2c(Cl)cccc2Cl)s1	–	16.6 µM (active)	–	–	23.5 µM (active)	23.5 µM (active)	–	20.9 µM (active)	–
